Where “and” joins values, the source holds several entries; their conditions need not be identical. Identical values can stand only once. Compounds without any hit were thinned out: in the full panel of roughly 83,000, 20% have a hit.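 Single-concentration screen, 48 h exposure, 96-well plates. Endpoint: percent growth. Below 10 = active.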 Unmarked numbers belong to inactive results. Calls of active or inactive are those of the source.
The compounds below were run on HL-60(TB) leukemia (assay: NCI-60 one-dose screen, 48 h (100 = growth as untreated, 0 = no growth, -100 = all killed)). Details: 10 µM unless noted.

How did the growth turn out when `CN(C)C(=S)SC(=S)N(C)C` was run?
The growth was 103% and 93.8%.

How did the growth turn out when `ClCCn1cnc2c(SCc3ccccc3Cl)ncnc21` was run?
Its growth is 8.38% (active).

With `Oc1ccc(Cl)cc1/C=N\NC(=S)N/N=C/c1cc(Cl)ccc1O` as the compound, how does the growth read?
Its growth is 12.2%.

`COc1cccc2cc(-c3cc4ccccc4[nH]3)c(=NC(=O)c3ccc(Cl)cc3)oc12` was tested. Which growth did it give?
The growth was 72.1%.

How did the growth turn out when `O=C(Nc1nc2ccccc2[nH]1)C(=O)Nc1nc2ccccc2[nH]1` was run?
The growth was 99.7%.

`O=C(OCC1CCCO1)c1ccc([N+](=O)[O-])cc1` (stereo not given) was tested. Which growth did it give?
Its growth is 102%.

`CCC(O)c1ccccc1` (stereo not given) was tested. Which growth did it give?
The growth was 98.6% and 77.4%.

With `Cc1ccc2c(c1)Sc1c(ccc3ccccc13)N2` as the compound, how does the growth read?
The growth was 44.9%.

Which growth does the source give for `Cc1ccc(C(=O)Nc2ccc(Cl)cc2C(=O)NCc2ccccc2)cc1` here?
The growth was 51.9%.

With `COc1c(Cl)cc(Cl)c2ccc(C=C3C(=O)NC(=S)NC3=O)nc12` as the compound, how does the growth read?
The growth was 102%.

`CC(=O)/C(=C\c1c(-c2ccccc2)[nH]c2ccccc12)S(C)(=O)=O` was tested. Which growth did it give?
The growth was -55.2% (active).

With `CCN(CC)C(=O)O/N=C(/C)c1ccccc1` as the compound, how does the growth read?
Its growth is 95.5%.

For `N#CCCN=Nc1c(O)[nH]c2ccc(F)cc12`, which growth is on record?
The growth was 110%.

Which growth does the source give for `CCOC(=O)C1=C(N)Oc2c(sc3c(C)cccc23)C1c1ccc(OC)cc1` (stereo not given) here?
The growth was 1.54% (active).

`CCN(CC)CCCC(C)Nc1ccnc2cc(Oc3ccccc3)ccc12` (stereo not given) was tested. Which growth did it give?
The growth was 69% and 97.8%.

For `Cn1c(=O)c2nc(/C=C/c3ccccc3)c(=O)[nH]c2n(C)c1=S`, which growth is on record?
Its growth is 98.2%.

With `Nc1[nH][nH]c(=O)c1N=Nc1ccccc1` as the compound, how does the growth read?
Its growth is 98.6% and 102%.

With `CCOC(=O)C1OC2(CCCC2)OC1C(=O)OCC` (stereo not given) as the compound, how does the growth read?
Its growth is 87.4%.

Which growth does the source give for `COc1ccc(S(=O)(=O)ON=C2C=C(C)C(=O)C(C)=C2)cc1` here?
Its growth is 43.7%.

With `NC(=S)NN=C1CCC(C2CCCCC2)CC1` (stereo not given) as the compound, how does the growth read?
The growth was 91.2% and 70.9%.

With `O=[N+]([O-])c1ccc(/C=N\NC(=S)Nc2ccc(F)cc2)cc1` as the compound, how does the growth read?
The growth was 114% and 82.5%.

Which growth does the source give for `CCOC(=O)c1sc2ncc(-c3ccc(C)cc3)n2c1C` here?
Its growth is 75.4%.

Which growth does the source give for `CCCCCCCCCCCCCCCC(=O)N1CCN(C)CC1` here?
Its growth is 47.3%.

`CCCCCn1ncc(-c2c(O)c(O)cc3c(O)c(-c4c(C)cc5c(-c6cnn(CCCCC)n6)c(O)c(O)cc5c4O)c(C)cc23)n1` was tested. Which growth did it give?
The growth was -22.3% (active).

Which growth does the source give for `Cc1sc2nc(N3CCCCC3)[nH]c(=O)c2c1C` here?
The growth was 102%.

How did the growth turn out when `CC(C)CCC[C@@H](C)[C@H]1CC[C@H]2[C@@H]3CC=C4C[C@@H](C(C(=O)O)C(=O)O)CC[C@]4(C)[C@H]3CC[C@]12C` was run?
Its growth is -44.4% (active).

Which growth does the source give for `CN(C)CCn1cc(-c2ccc3c(Nc4ccc(CC(=O)Nc5cccc(F)c5)cc4)ncnc3c2)cn1` here?
Its growth is -55.3% [30 µM] (active).

`Cc1cc(S(=O)(=O)/N=C(\N)n2nc(C)c(C)c2C)c(SCc2ccccc2)cc1Cl` was tested. Which growth did it give?
The growth was 81.9%.

For `COc1ccc(Nc2ncccc2C(=O)NCc2cn(Cc3cccc(Oc4ccccc4)c3)nn2)c(OC)c1`, which growth is on record?
Its growth is 18.9%.

`CC(C)(C)n1cc(-c2ccnc(NCCNS(=O)(=O)c3cccc4ccccc34)c2)c(-c2cccc(F)c2)n1` was tested. Which growth did it give?
The growth was -52.3% (active).

`COC(=O)c1c2c(c(C)[n+]([O-])c1C)C(=O)C(NCc1ccc(O)cc1)=CC2=O` was tested. Which growth did it give?
Its growth is -8.85% (active).

With `OCC1C2C=CC(C2)C1CO` (stereo not given) as the compound, how does the growth read?
The growth was 87.5%.

How did the growth turn out when `c1ccc2cc3nc4cc5ccccc5cc4nc3cc2c1` was run?
The growth was 90.5%.

How did the growth turn out when `O=C(Nc1ccc(Cl)c(C(F)(F)F)c1)Nc1ccc(-c2cccnc2)cc1N1CCC(CO)CC1` was run?
Its growth is -6.89% (active).

How did the growth turn out when `CN1CCN(CCOc2ccc(-c3cnc4c(-c5ccccc5F)cnn4c3)cc2)CC1` was run?
Its growth is -30.2% (active).

With `N#Cc1cnc(NCCc2ccncc2)nc1-n1cnc2ccccc21` as the compound, how does the growth read?
The growth was 37.7%.

For `CCCCCCCCCCCC(=O)NCCCN(C)C`, which growth is on record?
Its growth is 83.7%.

`CC(=O)Nc1nc(C)c(C(=O)NN)s1` was tested. Which growth did it give?
The growth was 117%.

For `COc1ccc(C(=O)C(O)c2ccc(OC)cc2)cc1` (stereo not given), which growth is on record?
Its growth is 97.2% and 94.5%.

How did the growth turn out when `Cc1cc(CC(=O)O)n(C)c1C(=O)c1ccc(Cl)cc1` was run?
Its growth is 105%.
